Bioassay records (PubChem)
Rows were chosen to be rich in hits. Some 3.1% of all compounds tested hit in one or more screens of this group.
PAFAH1B2 FP inh = blocks human PAF acetylhydrolase 1b catalytic subunit 2. P68402. recombinant PAFAH1B2, FP-rhodamine activity probe, fluorescence polarization. inhibition, % at 3.39 µM. 340,000 tested, 1.2% active. AID 492953;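 active = inhibition above the mean of all tested compounds plus 3 SD, cut at about 24% in these data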
PAFAH1B3 inh = PAFAH1B3 (human) inhibition; recombinant PAFAH1B3, FP-rhodamine probe, fluorescence polarization; inhibition, % at 3.39 µM; 340,000 tested, 0.28% active;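 active = inhibition above the screen-wide average of all tested compounds plus 3 SD, cut at about 25% in these data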
Rin1-Abl PPI inh = inhibitors of human Rin1-Abl protein interaction. TR-FRET Rin1/Abl binding, biochemical. inhibition, % at 7.35 µM. 360,000 tested, 0.4% active. AID 588664; in the data active = inhibition above about 5%, passing the limit was not always enough
PAFAH2 inh = PAFAH2 (human) inhibition; Q99487; recombinant PAFAH2, FP-rhodamine activity probe, fluorescence polarization; inhibition, % at 3.39 µM; 340,000 tested, 0.99% active; AID 492956;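 active = inhibition above the mean over all tested compounds plus 3 SD, cut at about 30% in these data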;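 also: inhibitors block probe labeling of enzyme so polarization drops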
eLon inh = E. coli protease La inhibition | P0A9M0 | purified E. coli Lon protease, fluorescence polarization | inhibition, % at 7.94 µM | 360,000 tested, 0.42% active | AID 602123; in the data active = inhibition above about 13%, passing the limit was not always enough
Target sequence (P0A9M0 whole entry, looked up): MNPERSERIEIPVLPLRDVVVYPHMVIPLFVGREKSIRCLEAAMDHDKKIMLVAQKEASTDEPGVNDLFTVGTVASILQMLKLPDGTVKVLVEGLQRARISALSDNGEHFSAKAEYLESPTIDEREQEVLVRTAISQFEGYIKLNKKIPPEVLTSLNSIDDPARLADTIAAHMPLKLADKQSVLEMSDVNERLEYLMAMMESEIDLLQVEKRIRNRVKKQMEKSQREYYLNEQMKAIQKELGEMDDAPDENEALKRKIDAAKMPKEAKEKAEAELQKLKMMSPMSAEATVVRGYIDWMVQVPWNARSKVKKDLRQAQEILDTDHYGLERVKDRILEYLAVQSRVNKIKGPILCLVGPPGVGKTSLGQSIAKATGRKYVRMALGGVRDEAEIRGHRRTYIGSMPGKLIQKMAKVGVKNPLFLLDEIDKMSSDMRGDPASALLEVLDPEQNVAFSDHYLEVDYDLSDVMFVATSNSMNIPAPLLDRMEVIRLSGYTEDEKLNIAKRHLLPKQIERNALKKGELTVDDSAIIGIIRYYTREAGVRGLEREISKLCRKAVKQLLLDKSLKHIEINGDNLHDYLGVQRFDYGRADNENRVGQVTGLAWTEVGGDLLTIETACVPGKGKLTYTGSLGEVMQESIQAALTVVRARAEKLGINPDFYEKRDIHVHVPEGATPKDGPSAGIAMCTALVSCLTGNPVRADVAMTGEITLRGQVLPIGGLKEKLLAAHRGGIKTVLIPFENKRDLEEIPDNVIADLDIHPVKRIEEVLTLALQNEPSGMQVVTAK
pPAFAH FP inh = inhibitors of human plasma PAF acetylhydrolase (pPAFAH) | AID 463082 | recombinant pPAFAH, FP-rhodamine probe fluorescence polarization | 330,000 tested, 1.5% active | inhibition, % at 3.39 µM;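 active = inhibition above the mean inhibition across the screen plus 3 SD, cut at about 25% in these data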;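 also: inhibitors block binding of the rhodamine activity-based probe so polarization drops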
Hits are given with their value; . = inactive; / = no result given.

SMILES	PAFAH1B2 FP inh	PAFAH1B3 inh	Rin1-Abl PPI inh	PAFAH2 inh	eLon inh	pPAFAH FP inh
COc1ccc(CC(=O)N(C)C2CCCCC2)cc1S(=O)(=O)N1CCOCC1	.	.	.	.	.	.
CNC(=O)c1csc(-c2ccc(Cl)cc2)n1	.	.	.	.	.	.
COc1ccc(C2=NOC(Cn3nc(C(=O)NCc4cccc(C(F)(F)F)c4)cc3-c3ccccc3)C2)cc1 (stereo unspecified)	.	.	.	.	.	.
c1ccc(COc2ncnc3c2ncn3CCCNC2CCN(Cc3ccccc3)CC2)cc1	/	/	.	/	.	/
Cc1ccc(NS(=O)(=O)c2ccc(CCC(=O)NCCCOC(C)C)cc2)cc1	.	.	.	.	.	26
CCN1CCN(c2cc(N3CCN(C(=O)c4ccco4)CC3)c3c4c(onc24)-c2ccccc2C3=O)CC1	.	.	.	.	.	27
COC(=O)C(Cc1ccccc1)NC(=O)CCNC(=O)c1ccc(Br)cc1 (stereo unspecified)	.	.	.	.	.	.
CCOc1nc(-c2ccccc2)ncc1Oc1ccccc1	/	/	.	/	.	.
CCN(CC)S(=O)(=O)c1cccc(C(=O)OCC(=O)NCc2ccccc2OC)c1	.	.	.	.	.	32
CCn1c(=O)n(CC)c2cc(S(=O)(=O)Nc3c(C)cccc3C)ccc21	.	.	.	.	.	.
N=c1c(S(=O)(=O)c2ccccc2)cc2c(=O)n3ccccc3nc2n1Cc1ccco1	.	.	.	.	.	26
CC(C)CC(=O)C1=C(O)C(=O)N(Cc2ccccc2)C1c1ccccc1 (stereo unspecified)	.	.	.	.	.	.
O=C(NCCc1ccc(Cl)cc1)c1ccc2nc[nH]c2c1	.	.	.	.	.	.
Cc1ccc(C)c(CNS(=O)(=O)c2c(C(=O)N3CCCC3)c(C)n(C)c2C)c1	.	.	.	.	.	.
O=C(Nc1cc([N+](=O)[O-])ccc1O)c1ccc2c(c1)C(=O)N(Cc1ccco1)C2=O	.	.	.	.	.	30
O=C(CSc1nc2ncccc2[nH]1)c1ccc2c(c1)OCO2	/	/	.	/	.	.
O=C(/C=C/c1ccc(O)c(O)c1)OCCc1ccccc1	34	.	.	.	.	.
O=C(Nc1ccc(S(=O)(=O)Nc2nccs2)cc1)c1nn(-c2ccc(F)cc2)ccc1=O	.	.	.	.	.	26
CN(C)c1ccc2cc(S(=O)(=O)O)cc(O)c2c1	38	52	.	38	.	/
Cc1ccc(N(CC(N)=O)C2SC(=O)N(Cc3ccccc3)C2=O)cc1 (stereo unspecified)	26	.	.	.	.	.
COCCNc1nc(Oc2ccc(C(N)=O)cc2)c2sccc2n1	/	/	.	/	.	/
CC1CCCCC12NC(=O)N(CC(=O)N1CCN(S(=O)(=O)c3ccc(Cl)s3)CC1)C2=O (stereo unspecified)	/	/	.	/	.	/
CC1(C(=O)NS(=O)(=O)c2ccc(Cl)s2)CCN1C(=O)C1(c2ccccc2)CCCC1 (stereo unspecified)	/	/	.	/	.	/
CC1(C)CC(NC(=O)c2cccc(S(=O)(=O)Nc3cccc(Cl)c3)c2)CC(C)(C)N1	.	.	.	.	.	27
CCCCCCCCCS(=O)(=O)N/N=C/c1cccc([N+](=O)[O-])c1	28	.	.	.	.	.
COCCn1c(=S)[nH]c2cc(C(=O)N3CCCC(C)C3)ccc2c1=O (stereo unspecified)	.	.	.	.	.	.
CC1CCc2c(sc(NC(=O)c3cccn3C)c2C(N)=O)C1 (stereo unspecified)	.	.	.	.	.	29
Cc1cc(C)c(C#N)c(SCCS(=O)(=O)c2ccc(Cl)cc2)n1	29	.	.	.	.	.
